CHX counter-1: affects cycloheximide protein synthesis inhibition readout, counter-screen. 300,000 compounds, 12% hits. max response, %. cell reporter, cycloheximide protein synthesis inhibition counterscreen; in the data active = max response mostly above about 13%, no sharp cut-off; inactive = mostly below about 14%; note: read at 38.3 µM for the half of the compounds with a filed dose; 0% is about no effect
Shiga toxin inh: blocks Shiga toxin action in Vero cells. Vero cells, Shiga toxin protein synthesis inhibition reporter. 290,000 compounds, 9.2% hits. inhibition, % at 38.7 µM; in the data active = inhibition mostly above about 28%, no sharp cut-off; inactive = mostly below about 43%; note: 0% is about no effect
NS1 inh: inhibitors of influenza NS1 protein function; Potency, µM (top dose mostly 46.1 µM), for the others: at the highest dose activity, positive = more growth; 270,000 compounds, 0.4% hits; AID 2326; note: potency is the fitted concentration of half-maximal effect; actives are rising curves; nearly all actives have a fitted effect of over 50% in size
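Recovery from NS1-induced slow growth read by OD600 in budding yeast switched to galactose assay medium (pH 6.0, -URA) at 1:100 dilution. Compound 23 nl per well; the matching strain lacking NS1 serves as control.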
SARS PLP yeast: SARS-CoV PLP inhibition in yeast. S. cerevisiae expressing SARS-CoV PLpro, growth rescue. Potency, µM (highest dose often 32.9 µM), for the others: top-dose activity, positive = growth rescue, usual class: activators. 330,000 compounds, 0.19% hits; note: potency is the fitted concentration of half-maximal effect; 0% is about no effect; nearly all actives have a fitted effect of over 55% in size
CHX counter-2: protein synthesis counter-screen activity for Shiga toxin hits. shares compounds with Shiga toxin inh. Cycloheximide counterscreen, protein synthesis reporter, Shiga toxin assay. Potency, µM (doses to about 38.3 µM), for inactives: at the top dose activity (activation), hits mostly activators. 510 compounds, 3% hits; note: potency is the fitted concentration of half-maximal effect; 0% is about no effect
An asterisk follows results filed as active; [ ] = remark or other dose. Compounds with a hit are over-represented: about 12% of the library has one in this group of screens. Unless noted, calls come from the whole dose curve.

Cc1ccc(NC(=O)CCS(=O)(=O)c2cccc3nonc23)c(Cl)c1 was read as CHX counter-1 -0.6, Shiga toxin inh -14.5, NS1 inh 10.9% and SARS PLP yeast 14.2%.
For O=c1c2ccccc2nc(SCc2cccc(F)c2)n1Cc1ccco1 the results were CHX counter-1 1.3, Shiga toxin inh 56.5*, NS1 inh -32.4%, SARS PLP yeast -11.9% and CHX counter-2 1.9%.
For COc1ccccc1Nc1nc(N)nc(-c2cc3ccccc3o2)n1 the results were CHX counter-1 32.6*, Shiga toxin inh active, NS1 inh -36.0% and SARS PLP yeast -14.6%.
`Cc1ccc(-n2c(C)c(C)c3c(N)ncnc32)cc1` gave CHX counter-1 1.7, Shiga toxin inh 33.5*, NS1 inh -16.2%, SARS PLP yeast 0.3% and CHX counter-2 1.9%.
For O=C(CSc1nnc(-c2ccncc2)o1)N1CCCC1 the results were CHX counter-1 10.9, Shiga toxin inh 4.0 and SARS PLP yeast -5.0%.
For COc1cccc2cc(C(=O)N(Cc3cccs3)CC3CCCO3)c(=O)oc12 (centres undefined) the results were CHX counter-1 14.8, Shiga toxin inh 19.1 and SARS PLP yeast 0.7%.
`Cc1ccc(C(=O)c2cc([N+](=O)[O-])ccc2N2CCOCC2)cc1` gave CHX counter-1 -1.8, Shiga toxin inh -11.3, NS1 inh -1.3% and SARS PLP yeast -8.7%.
`CC(C)Cn1c(=O)c2ccccc2n2c(SCC(=O)N3c4ccccc4CC3C)nnc12` (centres undefined) gave CHX counter-1 -2.7, Shiga toxin inh -9.1, NS1 inh 7.3% and SARS PLP yeast 2.2%.
`Cc1cc(C(=O)COC(=O)CNS(=O)(=O)c2ccc3ccccc3c2)c(C)n1-c1ccccc1` gave CHX counter-1 9.6, Shiga toxin inh active, NS1 inh inconclusive, SARS PLP yeast -25.3% and CHX counter-2 4.8%.
`Cc1cc(C)c2c(n1)SCC(=O)N2CC(=O)Nc1ccc(C)c(C)c1` gave CHX counter-1 -1.1, Shiga toxin inh 16.2*, NS1 inh 20.9%, SARS PLP yeast 10.0% and CHX counter-2 0.5%.
`COc1ccc2c3c(c(=O)oc2c1)C1O[C@](c2ccsc2)(Cc2cc(C#N)ccc21)O3` gave CHX counter-1 -2.5, Shiga toxin inh inactive, NS1 inh 23.2% and SARS PLP yeast 7.6%[6.58 µM].
For CC(C)COC(=O)Nc1nnc(SCCOc2ccccc2)s1 the results were CHX counter-1 0.3, Shiga toxin inh 5.8, NS1 inh -11.6% and SARS PLP yeast 5.0%.
`CCC(=O)N1CCN(c2ccc(NC(=O)c3ccccc3)cc2)CC1` gave CHX counter-1 10.3, Shiga toxin inh 46.9*, NS1 inh -3.9%, SARS PLP yeast -0.1% and CHX counter-2 inconclusive.
Screening O=C(Nc1ccccc1)c1ccccc1I returned CHX counter-1 31.2* and Shiga toxin inh 42.5*.
Cc1ccc2c(c1)C(O)(CC(=O)/C=C/C=C/c1ccccc1)C(=O)N2 (centres undefined) was read as CHX counter-1 27.2*, Shiga toxin inh 22.5, NS1 inh -36.7% and SARS PLP yeast 1.3%.
Screening CCOc1ccccc1Nc1ncnc2c1cnn2-c1ccccc1 returned CHX counter-1 8.9, Shiga toxin inh -2.9, NS1 inh -54.9% and SARS PLP yeast -21.4%.
`COc1ccc(S(=O)(=O)N2CCCCCC2)cc1NC(=O)c1ccccc1` gave CHX counter-1 1.7, Shiga toxin inh 1.9, NS1 inh 4.7% and SARS PLP yeast 5.3%.
For COc1ccccc1NC(=O)CSc1ccc(-c2ccc(-n3cccn3)cc2)nn1 the results were SARS PLP yeast -2.5%.
For O=C(COc1ncnc2ccccc12)NCCC1=CCCCC1 the results were CHX counter-1 1.4, Shiga toxin inh 40.6*, NS1 inh -0.8%, SARS PLP yeast 1.3% and CHX counter-2 -2.0%.
`O=C(C1CCCN1S(=O)(=O)c1cccc2nsnc12)N1CCN(c2ccc(F)cc2)CC1` (centres undefined) gave CHX counter-1 6.6, Shiga toxin inh -3.0, NS1 inh 4.5% and SARS PLP yeast inconclusive.
CCOc1ccccc1NC(=O)CCS(=O)(=O)c1cccs1 was read as CHX counter-1 -3.1, Shiga toxin inh 125.6*, NS1 inh 4.2%, SARS PLP yeast -2.9% and CHX counter-2 -1.9%.
`COC(=O)c1cc(NC(=O)c2ccccc2)c(=O)oc1C` gave CHX counter-1 12.9, Shiga toxin inh 21.7, NS1 inh -6.9% and SARS PLP yeast -7.6%.
Cc1cc2n(n1)SC(Nc1cc(Cl)ccc1Cl)N2 (centres undefined) was read as CHX counter-1 17.4, Shiga toxin inh 35.1*, NS1 inh 1.4%, SARS PLP yeast -10.2% and CHX counter-2 0.5%.
COc1ccc2nc(SCC(=O)Nc3ccc4c(c3)CCC4)[nH]c2c1 was read as CHX counter-1 5.4, Shiga toxin inh 41.6*, NS1 inh 7.1%, SARS PLP yeast -3.5% and CHX counter-2 -0.3%.
Nc1cc(N)nc(SCC(=O)Nc2ccc(Br)cc2Cl)n1 was read as CHX counter-1 13.7, Shiga toxin inh 48.0*, NS1 inh 2.5%, SARS PLP yeast -2.4% and CHX counter-2 inconclusive.
Screening NS(=O)(=O)c1ccc(NC(=O)Nc2ccccc2F)cc1 returned NS1 inh -0.3%.
For COC(=O)c1sc(NC(=O)COc2cccc(C)c2)nc1C the results were CHX counter-1 -2.0, Shiga toxin inh 28.0*, NS1 inh -3.4%, SARS PLP yeast -5.9% and CHX counter-2 1.4%.
CC12CC(NC(=O)N1CCc1ccccc1)c1cc(Cl)ccc1O2 (centres undefined) was read as CHX counter-1 -1.9, Shiga toxin inh 7.5, NS1 inh -5.6% and SARS PLP yeast 7.9%.
Cc1cccc(NC(=O)Nc2ccc(C#N)cc2)n1 was read as CHX counter-1 17.6*, Shiga toxin inh 17.3, NS1 inh 2.5% and SARS PLP yeast 1.6%.
`O=C(COC(=O)c1cccc(F)c1)Nc1ccc2c(c1)OCCO2` gave SARS PLP yeast -3.2%.
`Cc1ccsc1C(=O)N1CCc2ccccc2C1` gave CHX counter-1 14.6, Shiga toxin inh 36.5*, NS1 inh -4.8%, SARS PLP yeast -3.7% and CHX counter-2 inconclusive.
O=C(Nc1ccc(OC(=O)c2cccs2)cc1)c1ccco1 was read as CHX counter-1 44.6*, Shiga toxin inh 53.5*, NS1 inh -30.7% and SARS PLP yeast -12.0%.
Screening CNC(=O)CSc1nnc(-c2cc(C)cc(C)c2)o1 returned CHX counter-1 0.5, Shiga toxin inh 26.9*, NS1 inh -8.4%, SARS PLP yeast -3.4% and CHX counter-2 1.3%.
Cc1ccc(-n2nc3c(=O)n(C(C)C(=O)NCc4ccc(Cl)cc4)nc(C)c3c2C)cc1 (centres undefined) was read as CHX counter-1 15.2, Shiga toxin inh -7.4, NS1 inh -26.4% and SARS PLP yeast -1.1%.
Screening Cc1c(NC(=O)COc2ccc3ccc(=O)oc3c2)c(=O)n(-c2ccccc2)n1C returned SARS PLP yeast -8.9%.
Screening FC(F)(F)c1cccc(CNC2CCN(Cc3ccccc3)CC2)c1 returned CHX counter-1 -2.7, Shiga toxin inh -9.9, NS1 inh -15.5% and SARS PLP yeast 1.0%.
COc1cc2c(cc1NC(=O)COC(=O)CNS(=O)(=O)c1ccc(C)cc1)oc1ccccc12 was read as CHX counter-1 23.9*, Shiga toxin inh 82.5, NS1 inh -15.5% and SARS PLP yeast -18.4%.
Screening CN(C(=O)COC(=O)/C=C/c1ccc2ccccc2n1)c1c(N)n(Cc2ccccc2)c(=O)[nH]c1=O returned SARS PLP yeast 3.3%.
